Records with an inconclusive call do not appear. The source made the active and inactive calls. Unless noted, the call rests on the fitted dose curve; in most records, active means well fitted curve in the direction sought with a large enough effect; inconclusive means small, poorly fitted or top-dose-only effect, or another doubt; inactive means no such curve, though single readings can be large; an effect the other way counts as inactive or inconclusive.
Legend:
[1] = biological target: Thioredoxin reductase 1, cytoplasmic (Rattus norvegicus) (UniProt O89049); experiment: qHTS Assay for Substrates of Mammalian Selenoprotein Thioredoxin Reductase 1 (TrxR1) (AID 488772);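 further: NADPH fluorescence in the first read after selenite addition and not the 8 min delta; series mostly up to about 57 µM; 0% is about no effect; a drop in NADPH fluorescence below the no-compound background marks a TrxR1 substrate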
Chain of Thioredoxin reductase 1, cytoplasmic (Rattus norvegicus) (O89049 whole entry, looked up): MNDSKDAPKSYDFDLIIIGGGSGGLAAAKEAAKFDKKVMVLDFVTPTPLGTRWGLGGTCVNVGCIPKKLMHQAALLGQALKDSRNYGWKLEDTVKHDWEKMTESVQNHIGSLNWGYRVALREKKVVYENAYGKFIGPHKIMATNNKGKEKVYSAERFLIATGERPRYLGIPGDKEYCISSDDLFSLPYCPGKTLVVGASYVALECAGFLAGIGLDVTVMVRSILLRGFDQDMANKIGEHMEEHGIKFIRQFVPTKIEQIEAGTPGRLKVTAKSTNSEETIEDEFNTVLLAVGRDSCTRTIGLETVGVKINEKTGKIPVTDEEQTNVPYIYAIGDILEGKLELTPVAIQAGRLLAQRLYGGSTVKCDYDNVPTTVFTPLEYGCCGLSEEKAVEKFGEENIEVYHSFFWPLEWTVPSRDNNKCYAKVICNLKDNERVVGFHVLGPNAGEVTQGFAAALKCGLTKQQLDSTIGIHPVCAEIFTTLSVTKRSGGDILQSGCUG
How it was run: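 Quantitative HTS in Tris-HCl buffer at pH 7.5 with EDTA and Tween-20, using rat TrxR1, 400 uM NADPH and 400 uM selenite (final). A fall in initial NADPH fluorescence relative to background marked substrate behaviour.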

[2] = biological target: Thioredoxin reductase 1, cytoplasmic (Rattus norvegicus) (UniProt O89049); experiment: qHTS Assay for Inhibitors of Mammalian Selenoprotein Thioredoxin Reductase 1 (TrxR1) (AID 488773); settings: Potency: inhibition;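 further: drop in NADPH fluorescence over an 8 min run after selenite addition; series mostly up to about 57 µM; on the % scale 0 is the no-effect control and ±100 the full control effect; nearly all actives have a fitted effect of over 40% in size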
How it was run: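 Steps: enzyme (90 nM) plus NADPH (400 uM final), 5 min at ~22 deg C; compound added, 15 min; selenite (400 uM final) added; fluorescence followed for 8 min. Concentration-response curves derived from the normalized delta values.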

[3] = biological target: Methanococcus maripaludis chaperonin (MmCpn) (UniProt Q6LX38); experiment: High-Throughput Screening for Modulators of Cytosolic Chaperonin Activity: MmCpn Primary Screen (AID 488978);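 further: 50 nM MmCpn enzyme hydrolysing 30 µM ATP at 37 °C; 0% is about no effect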
Chain of Methanococcus maripaludis chaperonin (MmCpn) (Q6LX38 1-543): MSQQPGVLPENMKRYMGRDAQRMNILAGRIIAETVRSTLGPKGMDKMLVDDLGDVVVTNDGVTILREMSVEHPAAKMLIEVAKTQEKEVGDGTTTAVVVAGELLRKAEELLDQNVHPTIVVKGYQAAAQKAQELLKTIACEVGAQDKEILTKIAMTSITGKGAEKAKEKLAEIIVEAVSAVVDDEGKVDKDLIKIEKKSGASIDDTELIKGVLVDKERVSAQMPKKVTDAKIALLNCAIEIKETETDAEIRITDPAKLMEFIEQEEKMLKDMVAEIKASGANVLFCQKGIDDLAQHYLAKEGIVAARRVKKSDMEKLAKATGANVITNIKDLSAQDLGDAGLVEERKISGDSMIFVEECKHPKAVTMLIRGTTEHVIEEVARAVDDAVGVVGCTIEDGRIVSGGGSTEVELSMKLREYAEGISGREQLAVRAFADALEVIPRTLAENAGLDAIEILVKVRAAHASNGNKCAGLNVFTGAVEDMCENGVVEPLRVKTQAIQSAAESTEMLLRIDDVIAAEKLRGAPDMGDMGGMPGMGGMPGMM
How it was run: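 Measures ATPase turnover of the M. maripaludis chaperonin (50 nM final) against 30 uM ATP over 10 min at 37C, with compound added 5 min beforehand at room temperature. ADP is quantified by HTRF immunodetection.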

[4] = biological target: D(1A) dopamine receptor (Homo sapiens) (UniProt P21728); experiment: HTS Assay for Allosteric Agonists of the Human D1 Dopamine Receptor: Primary Screen for Agonists (AID 488981); further: 0% is about no effect
Chain of D(1A) dopamine receptor (Homo sapiens) (P21728 whole entry, looked up): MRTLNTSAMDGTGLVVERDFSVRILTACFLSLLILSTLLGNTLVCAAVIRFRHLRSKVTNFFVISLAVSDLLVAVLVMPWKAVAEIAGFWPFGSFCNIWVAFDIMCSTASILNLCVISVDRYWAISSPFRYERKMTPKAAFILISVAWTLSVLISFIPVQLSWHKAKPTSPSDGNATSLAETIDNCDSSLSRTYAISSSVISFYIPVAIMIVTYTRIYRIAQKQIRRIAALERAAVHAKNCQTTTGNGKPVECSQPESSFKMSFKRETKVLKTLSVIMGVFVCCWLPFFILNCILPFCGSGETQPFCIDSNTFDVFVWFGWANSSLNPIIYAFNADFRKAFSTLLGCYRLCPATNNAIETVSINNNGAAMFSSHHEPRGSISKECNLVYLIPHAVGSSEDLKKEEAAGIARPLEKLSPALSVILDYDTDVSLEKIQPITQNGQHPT
How it was run: (§1)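 Tetracycline-induced HEK293 T-REx cells force-coupled to calcium signalling were incubated overnight at 30 C and dye-loaded at room temperature. Calcium flux over 180 s after compound addition flagged agonists; a further 180 s read after EC20 dopamine flagged potentiators.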

[5] = biological target: D(1A) dopamine receptor (Homo sapiens) (UniProt P21728); experiment: HTS Assay for Allosteric Agonists of the Human D1 Dopamine Receptor: Primary Screen for Potentiators (AID 488982); further: 0% is about no effect
How it was run: as §1

[6] = biological target: D(1A) dopamine receptor (Homo sapiens) (UniProt P21728); experiment: HTS Assay for Allosteric Agonists of the Human D1 Dopamine Receptor: Primary Screen for Antagonists (AID 488983);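 further: calcium flux response to an EC80 dopamine challenge measured with no-wash dye; on the % scale 0 is the no-effect control and ±100 the full control effect; nearly all actives have a fitted effect of over 65% in size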
How it was run: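 Screening of inducible HEK293 T-REx D1 cells: compound first, EC80 dopamine 180 s later, each phase read kinetically for calcium over 180 s.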

[7] = biological target: Thyrotropin-releasing hormone receptor (Homo sapiens) (UniProt P34981); experiment: qHTS for Small Molecule Agonists and Allosteric Enhancers of Human TRH Receptor: Validation Screen for Agonists (AID 493127;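 active means calcium activation more than 3 SD above the typical response in the agonist read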;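 further: intracellular calcium rise by fluo-8 fluorescence before TRH EC20 addition; 0% is about no effect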); settings: TRH receptor agonist cell assay; at 2 µM; stronger effect = higher value
How it was run: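 Gq-coupled calcium mobilization in TRHR cells after compound addition, monitored kinetically with fluo-8 dye on an FDSS reader.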

[8] = qHTS for Inhibitors of Cell Surface uPA Generation: Validation Assay (AID 493164);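 further: RAW 264.7 macrophage cells exposed to compound for 18 h; 0% is about no effect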
How it was run: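 RAW 264.7, 4000 cells/well, o/n plating; cpd 7-pt 1:5 dilution 2.45 nM–38.3 uM final; 18 h, 37 C/5% CO2; ATP-Lite, 5 s luminescence exposure.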

[9] = biological target: Galactokinase (Homo sapiens) (UniProt P51570); experiment: qHTS Validation Assay for Inhibitors of Human Galactokinase (GALK) (AID 493189); further: 0% is about no effect
Chain of Galactokinase (Homo sapiens) (P51570 whole entry, looked up): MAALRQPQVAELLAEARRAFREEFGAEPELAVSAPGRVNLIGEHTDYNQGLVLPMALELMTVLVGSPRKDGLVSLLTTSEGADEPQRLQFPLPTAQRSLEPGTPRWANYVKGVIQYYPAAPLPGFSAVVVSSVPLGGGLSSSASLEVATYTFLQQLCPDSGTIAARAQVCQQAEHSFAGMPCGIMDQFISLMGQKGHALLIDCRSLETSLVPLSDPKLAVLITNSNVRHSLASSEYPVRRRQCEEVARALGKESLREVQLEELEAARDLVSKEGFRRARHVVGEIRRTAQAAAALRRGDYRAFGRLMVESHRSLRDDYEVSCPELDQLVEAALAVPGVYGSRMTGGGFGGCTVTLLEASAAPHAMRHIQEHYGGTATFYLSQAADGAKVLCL
How it was run: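 Compounds were pin-transferred into ATP buffer, then GALK-galactose mix was added (final 5 nM enzyme, 100 uM galactose, 35 uM ATP). After 1 h at room temperature, remaining ATP was measured luminescently.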

[10] = biological target: ATP-dependent 6-phosphofructokinase (Trypanosoma brucei brucei) (UniProt O15648); experiment: qHTS Assay to Find Inhibitors of T. brucei phosphofructokinase: hit validation (AID 492961);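 further: luminescence reports ADP formed as PFK phosphorylates fructose-6-phosphate with ATP; series mostly up to about 51 µM; on the % scale 0 is the no-effect control and ±100 the full control effect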
Chain of ATP-dependent 6-phosphofructokinase (Trypanosoma brucei brucei) (O15648 whole entry, looked up): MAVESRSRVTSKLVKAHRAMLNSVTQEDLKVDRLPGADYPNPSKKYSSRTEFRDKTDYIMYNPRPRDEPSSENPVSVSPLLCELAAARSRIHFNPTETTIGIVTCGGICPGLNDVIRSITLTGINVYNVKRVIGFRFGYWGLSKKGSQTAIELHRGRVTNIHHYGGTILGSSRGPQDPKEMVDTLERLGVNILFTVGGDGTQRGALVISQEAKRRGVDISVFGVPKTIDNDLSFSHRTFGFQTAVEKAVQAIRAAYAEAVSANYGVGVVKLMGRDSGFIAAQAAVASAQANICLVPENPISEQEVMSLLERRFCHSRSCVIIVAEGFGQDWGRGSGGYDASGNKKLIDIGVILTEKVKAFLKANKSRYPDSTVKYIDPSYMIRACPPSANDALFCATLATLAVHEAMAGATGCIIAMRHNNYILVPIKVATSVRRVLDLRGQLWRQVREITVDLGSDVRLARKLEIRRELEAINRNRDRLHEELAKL
How it was run: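 Percent activity derived from corrected luminescence, normalized between 0x and 1x enzyme controls, then fitted to concentration-response curves. Conditions: 1.25 nM PFK, 0.1 mM ATP, 0.5 mM F6P, 45 min RT.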

[11] = biological target: Flap endonuclease 1 (Homo sapiens) (UniProt P39748); experiment: qHTS Validation Assay for the Inhibitors of Human Flap endonuclease 1 (FEN1) (AID 488816); further: on the % scale 0 is the no-effect control and ±100 the full control effect
How it was run: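 FEN1, dispensed as a 10 nM reagent, was preincubated with pin-transferred compounds for 15 min at room temperature before substrate was added (50 nM final). Plates were read at 0 and 15 min, and a four-parameter Hill equation was fitted to the concentration-response data.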

[12] = biological target: Chromobox protein homolog 1 (Homo sapiens) (UniProt P83916); experiment: qHTS Validation Assay for Inhibitors of HP1-beta Chromodomain Interactions with Methylated Histone Tails (AID 488953);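 further: loss of AlphaScreen luminescence from HP1-beta binding biotinylated H3K9me3 peptide; series mostly up to about 110 µM; on the % scale 0 is the no-effect control and ±100 the full control effect; nearly all actives have a fitted effect of over 50% in size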
Chain of Chromobox protein homolog 1 (Homo sapiens) (P83916 whole entry, looked up): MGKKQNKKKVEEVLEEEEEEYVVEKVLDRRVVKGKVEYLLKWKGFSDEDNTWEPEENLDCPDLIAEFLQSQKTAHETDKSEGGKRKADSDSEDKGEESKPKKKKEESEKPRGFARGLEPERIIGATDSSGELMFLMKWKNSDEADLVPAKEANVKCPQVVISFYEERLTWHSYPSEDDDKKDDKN
How it was run: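 Measured as loss of AlphaScreen luminescence from streptavidin donor and nickel acceptor beads (10 ug/mL final) bridging HP1-beta and biotin-H3(1-18)K9me3, each 50 nM. Compounds met the preassembled complex for 30 min at RT.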

[13] = biological target: Transient receptor potential cation channel subfamily V member 1 (Homo sapiens) (UniProt Q8NER1); experiment: HTS Assay for Compounds that Act as Enhancers of the Vanilloid Receptor 1 (AID 488979); further: 0% is about no effect
Chain of Transient receptor potential cation channel subfamily V member 1 (Homo sapiens) (Q8NER1 whole entry, looked up): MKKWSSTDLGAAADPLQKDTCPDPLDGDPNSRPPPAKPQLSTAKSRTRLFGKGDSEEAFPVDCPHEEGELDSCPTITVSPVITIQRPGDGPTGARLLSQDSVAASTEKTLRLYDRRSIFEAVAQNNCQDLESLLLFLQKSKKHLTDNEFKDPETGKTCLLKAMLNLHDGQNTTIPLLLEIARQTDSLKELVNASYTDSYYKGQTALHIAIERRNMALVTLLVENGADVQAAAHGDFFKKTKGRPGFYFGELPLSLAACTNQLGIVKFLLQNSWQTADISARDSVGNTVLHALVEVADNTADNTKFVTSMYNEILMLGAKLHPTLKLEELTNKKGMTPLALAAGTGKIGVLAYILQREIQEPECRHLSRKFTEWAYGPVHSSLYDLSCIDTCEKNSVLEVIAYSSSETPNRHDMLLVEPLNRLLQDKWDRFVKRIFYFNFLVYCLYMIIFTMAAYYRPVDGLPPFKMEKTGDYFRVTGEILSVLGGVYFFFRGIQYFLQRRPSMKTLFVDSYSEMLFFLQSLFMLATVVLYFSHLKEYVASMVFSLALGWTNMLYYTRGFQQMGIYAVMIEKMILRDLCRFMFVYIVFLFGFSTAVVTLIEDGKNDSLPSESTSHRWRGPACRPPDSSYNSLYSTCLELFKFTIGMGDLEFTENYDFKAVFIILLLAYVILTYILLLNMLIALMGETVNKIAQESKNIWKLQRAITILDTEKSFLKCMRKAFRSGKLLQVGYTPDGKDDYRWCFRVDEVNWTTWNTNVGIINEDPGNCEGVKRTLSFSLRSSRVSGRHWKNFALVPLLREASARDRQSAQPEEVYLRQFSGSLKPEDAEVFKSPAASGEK
How it was run: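 TRPV1-expressing cells loaded with Fluo-8 calcium dye; compounds added and calcium influx read kinetically for 3 min (agonist phase), then capsaicin at EC20 added and read 2 min more for enhancement. Fluorescence ex 480/em 520 nm.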

[14] = biological target: Thyrotropin receptor (Homo sapiens) (UniProt P16473); experiment: qHTS Assay for Antagonists of the Thyroid Stimulating Hormone Receptor (AID 488980); further: series mostly up to about 58 µM; 0% is about no effect
Chain of Thyrotropin receptor (Homo sapiens) (P16473 whole entry, looked up): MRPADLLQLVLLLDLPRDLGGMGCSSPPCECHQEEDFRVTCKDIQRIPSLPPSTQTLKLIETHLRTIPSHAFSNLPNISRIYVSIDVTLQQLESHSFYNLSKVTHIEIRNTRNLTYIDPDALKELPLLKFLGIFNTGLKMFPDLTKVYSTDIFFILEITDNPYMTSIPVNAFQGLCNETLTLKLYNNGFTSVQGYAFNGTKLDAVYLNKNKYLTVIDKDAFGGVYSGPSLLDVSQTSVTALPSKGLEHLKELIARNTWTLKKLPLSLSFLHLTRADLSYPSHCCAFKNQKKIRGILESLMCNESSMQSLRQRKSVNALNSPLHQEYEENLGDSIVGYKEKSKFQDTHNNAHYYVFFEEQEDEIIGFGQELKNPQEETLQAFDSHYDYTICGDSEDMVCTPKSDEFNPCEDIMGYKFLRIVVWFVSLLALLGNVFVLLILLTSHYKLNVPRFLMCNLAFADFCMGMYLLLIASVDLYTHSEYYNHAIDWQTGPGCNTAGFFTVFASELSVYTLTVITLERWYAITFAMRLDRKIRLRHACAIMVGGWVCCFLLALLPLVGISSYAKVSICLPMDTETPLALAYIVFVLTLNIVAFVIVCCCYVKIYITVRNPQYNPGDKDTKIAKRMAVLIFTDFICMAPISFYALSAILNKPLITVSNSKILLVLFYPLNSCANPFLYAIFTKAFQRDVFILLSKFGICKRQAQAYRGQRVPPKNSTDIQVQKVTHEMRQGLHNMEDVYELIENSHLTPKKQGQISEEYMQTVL
How it was run: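 Cells expressing human TSHR (HEK293) are dispensed in HBSS/HEPES containing 70 uM RO 20-1724, compound is added, then TSH at EC80 (4 nM final). Antibody in lysis buffer follows, 30 minutes at room temperature before HTRF detection.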

[15] = Validation screen for small molecules that induce genotoxicity in human embryonic kidney (HEK293T) cells expressing luciferase-tagged ELG1 (AID 493106); further: 0% is about no effect
How it was run: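 Reporter-gene quantitative HTS in HEK293T cells carrying luciferase-tagged ELG1, whose level climbs under genotoxic stress. Compound exposure lasts 16 hr at 37 °C before luciferase detection.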

[16] = Nrf2 qHTS screen for inhibitors: Validation (AID 493153; active means well fitted inhibition curve with a large enough effect in the main read-out, with a control signal flat, not every such curve was filed as active); settings: Potency: luciferase luminescence; viability change: measured here: cytotoxicity max response
How it was run: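 Dose-response validation uses reporter A549 cells with firefly luciferase under an antioxidant response element. Compounds stay on cells 18-24 h at 37°C, and luminescence indicates Nrf2-driven transcription.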

[17] = Validation screen for small molecules that induce DNA re-replication in SW480 colon adenocarcinoma cells (AID 504364); further: 0% is about no effect
How it was run: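 Cells are treated 48 hr with test compound, stained 40 min with Hoechst at 37 C, and scanned for nuclear fluorescence; compounds inducing re-replication increase nuclei with elevated intensity.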

[18] = biological target: M-phase phosphoprotein 8 (Homo sapiens) (UniProt Q99549); experiment: qHTS Validation Assay for Inhibitors for MPP8 Chromodomain Interactions with Methylated Histone Tails (AID 488949);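 further: AlphaScreen signal from MPP8 chromodomain bound to biotinylated H3K9me3 peptide; top concentration of the series differs between compounds; on the % scale 0 is the no-effect control and ±100 the full control effect; nearly all actives have a fitted effect of over 55% in size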
Chain of M-phase phosphoprotein 8 (Homo sapiens) (Q99549 whole entry, looked up): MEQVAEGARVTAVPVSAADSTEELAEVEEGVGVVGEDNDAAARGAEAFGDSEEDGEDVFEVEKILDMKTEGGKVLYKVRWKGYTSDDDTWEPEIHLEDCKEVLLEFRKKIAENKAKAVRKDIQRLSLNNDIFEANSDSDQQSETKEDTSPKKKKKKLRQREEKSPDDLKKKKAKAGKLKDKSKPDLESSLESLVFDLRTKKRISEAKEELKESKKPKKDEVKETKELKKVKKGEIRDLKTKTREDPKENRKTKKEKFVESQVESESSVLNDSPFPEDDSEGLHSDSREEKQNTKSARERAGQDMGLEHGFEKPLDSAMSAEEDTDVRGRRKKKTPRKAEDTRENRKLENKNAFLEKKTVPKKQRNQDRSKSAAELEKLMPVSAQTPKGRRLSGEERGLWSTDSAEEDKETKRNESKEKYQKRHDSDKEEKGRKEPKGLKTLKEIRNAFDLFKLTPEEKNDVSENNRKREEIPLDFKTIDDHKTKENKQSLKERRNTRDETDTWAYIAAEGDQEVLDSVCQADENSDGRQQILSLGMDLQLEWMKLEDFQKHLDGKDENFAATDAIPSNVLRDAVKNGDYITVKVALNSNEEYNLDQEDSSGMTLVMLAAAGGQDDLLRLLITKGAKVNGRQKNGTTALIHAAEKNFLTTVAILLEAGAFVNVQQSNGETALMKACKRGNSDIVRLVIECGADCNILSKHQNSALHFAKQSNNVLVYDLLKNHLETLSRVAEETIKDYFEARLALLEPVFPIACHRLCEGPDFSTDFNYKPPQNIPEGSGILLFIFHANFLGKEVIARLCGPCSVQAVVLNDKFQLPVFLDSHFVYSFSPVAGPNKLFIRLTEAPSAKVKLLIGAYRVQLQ
How it was run: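 Disruption of the preformed MPP8–trimethyl-H3K9 peptide complex (both 50 nM, 30 min, RT) is measured after 30 min compound exposure, using AlphaScreen proximity beads; aurintricarboxylic acid titration serves as plate control.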

[19] = biological target: ATPase family AAA domain-containing protein 5 (Homo sapiens) (UniProt Q96QE3); experiment: Validation screen for small molecules that inhibit ELG1-dependent DNA repair in human embryonic kidney (HEK293T) cells expressing luciferase-tagged ELG1 (AID 493107);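 further: cells co-treated with the DNA-damaging agent 5-fluorouridine alongside compound; series mostly up to about 46 µM; on the % scale 0 is the no-effect control and ±100 the full control effect; inhibitors lower the ELG1-luciferase luminescence signal; nearly all actives have a fitted effect of over 70% in size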
How it was run: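 Quantitative HTS in HEK293T cells carrying luciferase-tagged ELG1, stimulated with 5-fluorouridine alongside compound for 16 hr. Loss of luciferase signal marks inhibition of ELG1 response.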

CN(C)C(=O)C(CCN1CCC(O)(c2ccc(Cl)cc2)CC1)(c1ccccc1)c1ccccc1
inactive: outcome [1] | Potency [2] | outcome [3] | Potency [4] | Potency [5] | Potency [6] | activation [7] 17% | outcome [8] | Potency [9]

Cc1ccc(-c2cc(C(F)(F)F)nn2-c2ccc(S(N)(=O)=O)cc2)cc1
inactive: Potency [10]

Cc1cc(C(C)(C)C)cc(C)c1CC1=NCCN1
inactive: outcome [1] | Potency [11] | Potency [12] | outcome [3] | outcome [13] | outcome [14] | Potency [4] | Potency [5] | Potency [6] | Potency [10] | Potency [15] | Potency [16] | outcome [8] | Potency [9] | Potency [17]
1.17%: viability change [16]

COc1ccc(C2CNC(=O)C2)cc1OC1CCCC1 (centres undefined)
inactive: Potency [2] | Potency [11] | Potency [18] | Potency [12] | outcome [3] | outcome [13] | outcome [14] | Potency [4] | Potency [5] | Potency [6] | Potency [15] | activation [7] 0.812% | Potency [16] | outcome [8] | Potency [9] | Potency [17]
3.91%: viability change [16]

CN1CCN(C2=Nc3cc(Cl)ccc3Nc3ccccc32)CC1
inactive: Potency [2] | outcome [3] | outcome [14] | Potency [15] | activation [7] 3.31% | Potency [16] | outcome [8] | Potency [9] | Potency [17]
-10.5%: viability change [16]

CCOC(=O)c1ncn2c1CN(C)C(=O)c1cc(F)ccc1-2
inactive: Potency [2] | Potency [18] | Potency [12] | outcome [3] | outcome [14] | Potency [4] | Potency [5] | Potency [6] | Potency [15] | Potency [19] | Potency [16] | outcome [8] | Potency [9] | Potency [17]
2.56%: viability change [16]

NCCc1cnc[nH]1
inactive: Potency [2] | Potency [11] | Potency [18] | Potency [12] | outcome [3] | outcome [13] | outcome [14] | Potency [4] | Potency [5] | Potency [6] | Potency [15] | Potency [19] | activation [7] 1.06% | Potency [16] | outcome [8] | Potency [9] | Potency [17]
1.05%: viability change [16]

NC(=O)NO
-1.36%: viability change [16]
inactive: Potency [2] | Potency [11] | Potency [18] | Potency [12] | outcome [3] | outcome [13] | outcome [14] | Potency [4] | Potency [5] | Potency [6] | Potency [15] | Potency [19] | activation [7] 1.12% | Potency [16] | outcome [8] | Potency [9] | Potency [17]

CN(CCOc1ccc(NS(C)(=O)=O)cc1)CCc1ccc(NS(C)(=O)=O)cc1
inactive: Potency [10]

O=c1c(O)c(-c2ccc(O)c(O)c2)oc2cc(O)cc(O)c12
-9.26%: viability change [16]
inactive: outcome [1] | Potency [2] | outcome [3] | outcome [13] | outcome [14] | Potency [4] | Potency [10] | Potency [15] | activation [7] 0.938% | Potency [16] | outcome [8] | Potency [9] | Potency [17]

From PubChem BioAssay (NCATS)
